Test results published in PubChem BioAssay (NCI).
This is part of a sample that, as a whole, favours compounds with a hit. Of some 79,000 tested, about 15% had one in any assay. No stated cut-off is given here; in the data, active means growth inhibition above about 70%; inactive means the rest.

Tests used:
[1] = NCI Yeast Anticancer Drug Screen. Data for the rad50 strain (AID 155);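 further: 0% = growth of vehicle-only cultures of the same strain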; settings: S. cerevisiae rad50 strain growth inhibition; at 50.0 µM; hits give high values
Summary of the method: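 DNA repair mutant yeast, compound exposure, growth read-out; inhibition is taken relative to vehicle.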

[2] = NCI Yeast Anticancer Drug Screen. Data for the mec2-1 strain (AID 157); settings: S. cerevisiae mec2-1 strain, at 50.0 µM, hits give high values
Summary of the method: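 Yeast mec2-1 mutant treated with compound. Readout: growth inhibition vs vehicle controls.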

[3] = NCI Yeast Anticancer Drug Screen. Data for the sgs1 mgt1 strain (AID 161);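 further: 0% = growth of cultures given vehicle only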; settings: S. cerevisiae sgs1 mgt1 strain, at 50.0 µM, hits give high values
Summary of the method: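 Read-out: growth inhibition vs vehicle controls. Cells: mutant yeast strain deficient in DNA damage repair.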

[4] = NCI Yeast Anticancer Drug Screen. Data for the cln2 rad14 strain (AID 165);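 further: 0% = growth equal to vehicle treated cultures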; settings: S. cerevisiae cln2 rad14 strain, at 50.0 µM, hits give high values
Summary of the method: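 cln2 rad14 yeast strain; compound exposure; growth inhibition read vs vehicle controls.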

[5] = NCI Yeast Anticancer Drug Screen. Data for the bub3 strain (AID 167); settings: S. cerevisiae bub3 mutant strain, at 50.0 µM, hits give high values
Summary of the method: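 In this screen, a yeast mutant lacking normal mitotic checkpoint function is challenged with compound. Relative growth versus vehicle gives the inhibition value.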

[6] = NCI Yeast Anticancer Drug Screen. Data for the mlh1 rad18 strain (AID 175); settings: S. cerevisiae mlh1 rad18 strain growth inhibition; at 50.0 µM; hits give high values
Summary of the method: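 Yeast w/ defined DNA-repair lesions; compound exposure; growth vs vehicle controls → % inhibition.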

Measured: growth inhibition

O=C(O)CCNC(=O)c1ccccc1O
inactive: [1] -41.5% | [2] -8.5% | [3] -17.1% | [4] -53.8% | [5] -18.1% | [6] -56.8%

Cn1c2ccccc2c2c(-c3ccccc3)cc3c(c21)C(=O)C=CC3=O
inactive: [1] -15.3% | [2] -10.6% | [3] 3.8% | [4] 16.2% | [5] -25.9% | [6] 7.95%

Cc1ccc(NC(=O)Oc2ccc(Br)cc2Br)c(Cl)c1
inactive: [1] 21.1% | [2] 17.9% | [3] 16.7% | [4] -0.25% | [5] -6.3% | [6] 41.6%

CCOC/N=C(/N)NC#N
inactive: [1] 25.6% | [2] 2.35% | [3] 10.8% | [4] 13.1% | [5] -3.4% | [6] 33.1%

COc1cc(C(=O)n2c(=O)oc(=O)c3cc([N+](=O)[O-])ccc32)cc(OC)c1OC
inactive: [1] -15.4% | [2] -6.15% | [3] -16.4% | [4] -6.65% | [5] 1.6% | [6] 2.2%

CCCCCCC(N)=O
inactive: [1] 8.1% | [2] 2.1% | [3] -4.05% | [4] -26.9% | [5] -6.45% | [6] 9.75%

CC1=C(C(=O)O)C(C)CC(=O)N1 (configuration not stated)
inactive: [1] 5.15% | [2] -3.4% | [3] -8.25% | [4] -12.4% | [5] 1.2% | [6] 7.9%

CC(NC(=O)NC(C)(C)C)c1ccccc1 (configuration not stated)
inactive: [1] 3.05% | [2] -12.9% | [3] -5.05% | [4] -37% | [5] 5.2% | [6] 4.1%

COc1ccc(/C=C2/C(=O)N(C(=O)c3ccc(Cl)cc3)N=C2C)cc1OC
inactive: [1] -18.7% | [2] -36.9% | [3] -32.6% | [4] -3.55% | [5] -17.1% | [6] -35.5%

Cc1cc(C(c2ccc(Nc3ccccc3)cc2)c2ccc(Nc3ccccc3)cc2)ccc1Nc1ccccc1
inactive: [1] 2.35% | [2] -4.65% | [3] 7.5% | [4] -7.05% | [5] 5.5% | [6] -19.1%

C=CCNC(=S)NCc1ccc(Cl)cc1
inactive: [1] 21.3% | [2] 7.8% | [3] 22.7% | [4] -46.6% | [5] 5.15% | [6] 12.1%

COc1ccc(OC)c2c1ccc1c(C)c3ccccc3c(C)c12
inactive: [1] 12.2% | [2] -1.1% | [3] 14.2% | [4] 6.8% | [5] 34.1% | [6] 26.2%

CC(=O)O.Cl.NC1C([O-])OC(CO)C(O)C1O.O=C1OC(C(O)CO)C([O-])=C1[OH2+].[Cu+2] (configuration not stated)
inactive: [1] 21.3% | [2] 8.3% | [3] -9.6% | [4] 5.95% | [5] 5.05% | [6] 17.2%

NC(CSCC(=O)O)C(=O)O (configuration not stated)
inactive: [1] -19.8% | [2] -3.85% | [3] 1.15% | [4] -20.6% | [5] 16.1% | [6] -5.9%

Cc1c(C)n(S(=O)(=O)c2ccccc2)c2ccccc12
inactive: [1] 20.6% | [2] 10.4% | [3] 21.4% | [4] 27.9% | [5] 13.2% | [6] 27.4%

CCOC(=O)C(=O)Nc1ccccc1C(C)C
inactive: [1] 12.4% | [2] 6.05% | [3] 0.2% | [4] -7.15% | [5] -9% | [6] 6.35%

CC(C)NC(=O)NCCc1c[nH]c2ccccc12
inactive: [1] -49.9% | [2] -11.8% | [3] 1.85% | [4] 6.95% | [5] 16.2% | [6] -13.2%

Cc1cc(C(F)(F)F)nc2nc3ccccc3n12
inactive: [1] 6.55% | [2] -18.9% | [3] -0.15% | [4] -3.7% | [5] -29.7% | [6] 6.2%

C[N+](C)(C)CC(=O)NC(=O)N/N=C\C(CC#N)CN(Cc1ccccc1)Cc1ccccc1 (configuration not stated)
inactive: [1] 23.5% | [2] 13.7% | [3] 19.1% | [4] 10.6% | [5] 2.35% | [6] 12.2%

CN1C(=O)N(C)C2=NC(=O)N(C)C2(C(Cl)(Cl)Cl)C1=O (configuration not stated)
inactive: [1] 45.3% | [2] 32.2% | [3] 47.4% | [4] 24.6% | [5] 21.6% | [6] 58%

NC(=O)NC(=O)N/N=C/c1ccccc1
inactive: [1] 23.2% | [2] 2.4% | [3] 2.8% | [4] 4.15% | [5] 7.6% | [6] 14.9%

CC1(C)C[C@@H]2C1CCC1(C)CC2(O)CC[C@H]1O (some centres not stated)
inactive: [1] -23.6% | [2] -35% | [3] -24.8% | [4] 14.4% | [5] 2.3% | [6] -17.9%

O=C(C[n+]1cccc(CO)c1)c1ccc(-c2ccc(C(=O)C[n+]3cccc(CO)c3)cc2)cc1
inactive: [1] 22.8% | [2] 5.35% | [3] 31.7% | [4] -4.7% | [5] -1.7% | [6] 11.7%

COC(=O)C(CNc1ccc(S(N)(=O)=O)cc1)=[N+]=[N-]
inactive: [1] 7.4% | [2] 13.3% | [3] 0.95% | [4] -12.8% | [5] 6.25% | [6] 11.2%

Cc1c(O)cccc1C(=O)C[n+]1ccccc1
inactive: [1] 3.85% | [2] -8% | [3] 10.8% | [4] -24.9% | [5] -6.9% | [6] 1.25%

CCCCCCCCCCCCCCCCCC(=O)[O][Al][O]C(C)C
inactive: [1] -38.1% | [2] -35% | [3] -10.8% | [4] 4.55% | [5] -19.5% | [6] -14.9%

CNc1ccccc1C(=O)N/N=C/c1c(O)ccc2ccccc12
inactive: [1] -3.15% | [2] 18.3% | [3] 19% | [4] -10.3% | [5] 36.1% | [6] 2.45%

CC(C)(C#N)NC(=O)NC(C)(C)C(N)=O
inactive: [1] -4.1% | [2] 2.25% | [3] -3.25% | [4] -50.2% | [5] 9.5% | [6] -1.4%

CNC(=S)SCc1ccc(Cl)cc1
inactive: [1] -10.6% | [2] -12.5% | [3] 11.4% | [4] -36.6% | [5] 40.8% | [6] 2.7%

O=C1CC2(CCc3ccccc32)C(=O)N1CN1CCN(c2ccccn2)CC1 (configuration not stated)
inactive: [1] 0.55% | [2] 3.5% | [3] -10% | [4] -9.15% | [5] -1.9% | [6] 18.1%

CCOC(=O)CS(=O)(=O)CS(=O)(=O)CC(=O)OCC
inactive: [1] 10% | [2] 8.35% | [3] 7.85% | [4] 5.55% | [5] 9.95% | [6] 7.25%

O=C(O)c1cnc2cc3c(cc2c1Nc1cccc(C(F)(F)F)c1)OCO3
inactive: [1] 29% | [2] -8.85% | [3] 5.15% | [4] 6.7% | [5] 29.4% | [6] 4.05%

O=C(O)CCc1nc2ccccc2[nH]1
inactive: [1] -9.3% | [2] -4.9% | [3] -23.8% | [4] 39.1% | [5] -43.9% | [6] -1%

CSC1(C)CC2C(CC1N1CCCCC1)C2(C)C (configuration not stated)
inactive: [1] -28.4% | [2] -16.4% | [3] -46.4% | [4] 5.8% | [5] -24% | [6] -35.9%

COc1ccc(N2C(=O)CCC2=S)cc1
inactive: [1] -5.35% | [2] 8.55% | [3] 6.8% | [4] -4.5% | [5] -7.9% | [6] 15.5%

Nc1nc(Sc2ccccn2)ccc1[N+](=O)[O-]
inactive: [1] 0.25% | [2] -12.8% | [3] -2.1% | [4] -27.1% | [5] -12.1% | [6] -6.45%

Cc1oc2nc(N(C)C)nc(NN)c2c1C
inactive: [1] 10.1% | [2] 5.55% | [3] -4.55% | [4] -0.75% | [5] 10.2% | [6] -13.8%

CCC(O)(Cc1ccccc1)C(C(=O)O)c1ccccc1 (configuration not stated)
inactive: [1] -32% | [2] -31.1% | [3] 4.6% | [4] 4.9% | [5] -28.1% | [6] -26%

C=CCOCCC(OCC=C)OCC=C
inactive: [1] 1.25% | [2] 7.75% | [3] 4.4% | [4] -23.9% | [5] -1.3% | [6] 8.85%

CCCCCCCCCCCC(=O)OC(C)CO (configuration not stated)
inactive: [1] -3.9% | [2] -10.9% | [3] -3.7% | [4] -32.9% | [5] -1.45% | [6] 17.1%

Cc1cc(C)c(NC(N)=S)cc1C
inactive: [1] 7.65% | [2] -23.2% | [3] -5.35% | [4] -7.7% | [5] -5.55% | [6] 7.55%

C#CC(C)(C)Oc1cc(O)c2c(=O)c3ccccc3n(C)c2c1
inactive: [1] -7.9% | [2] -0.35% | [3] 12.2% | [4] 5.3% | [5] 0.2% | [6] 0%
